Fewer than 10 of roughly 52,000 compounds were called active.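 The calls were made as follows: active = IC50 under 40 µM in the dose-response test; inactive = IC50 of 40 µM or more, or never dose-tested.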 Not all results are given here.
biological target: Tyrosine-protein phosphatase non-receptor type 22 (Homo sapiens) (UniProt Q9Y2R2); experiment: inhibition of human PTPN22 tyrosine phosphatase – biochemical, DiFMUP fluorescence, recombinant catalytic domain, 10 µM, primary screen (AID 606); details: recombinant LYP catalytic domain, at 10 µM, hits give high values
Sequence (Q9Y2R2 whole entry, looked up, the tested form may be a part): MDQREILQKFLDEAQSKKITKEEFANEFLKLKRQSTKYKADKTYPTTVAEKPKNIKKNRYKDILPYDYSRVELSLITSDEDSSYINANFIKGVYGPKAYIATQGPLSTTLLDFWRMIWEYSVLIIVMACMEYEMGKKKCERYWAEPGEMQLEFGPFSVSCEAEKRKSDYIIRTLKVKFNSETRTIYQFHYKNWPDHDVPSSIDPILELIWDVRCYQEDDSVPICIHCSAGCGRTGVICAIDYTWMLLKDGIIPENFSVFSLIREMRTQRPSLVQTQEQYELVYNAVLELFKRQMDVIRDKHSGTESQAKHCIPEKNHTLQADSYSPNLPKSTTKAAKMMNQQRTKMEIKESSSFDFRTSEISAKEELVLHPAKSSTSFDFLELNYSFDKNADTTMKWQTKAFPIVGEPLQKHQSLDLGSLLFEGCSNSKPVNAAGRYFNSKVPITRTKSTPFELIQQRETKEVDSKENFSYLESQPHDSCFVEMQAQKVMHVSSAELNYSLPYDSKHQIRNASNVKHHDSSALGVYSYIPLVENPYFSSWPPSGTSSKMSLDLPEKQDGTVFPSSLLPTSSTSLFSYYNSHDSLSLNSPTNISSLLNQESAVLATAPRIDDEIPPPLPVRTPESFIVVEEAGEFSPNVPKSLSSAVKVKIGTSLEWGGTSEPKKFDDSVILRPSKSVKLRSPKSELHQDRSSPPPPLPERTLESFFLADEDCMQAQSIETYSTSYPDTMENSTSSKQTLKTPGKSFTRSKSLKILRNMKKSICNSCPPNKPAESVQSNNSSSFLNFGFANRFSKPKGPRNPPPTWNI

inhibition, inactive:
COc1ccccc1-n1c(CNc2c(C)cccc2C)nnc1SCC(=O)N1CCOCC1 19.1%
Cc1ccc(-n2c(N)c(C(=O)N3CCOCC3)sc2=S)cc1 15.3%
O=C1CC(c2ccc3c(c2)OCO3)Sc2nc3ccccc3n21 (stereo unspecified) 11.4%
CCCCN(CCCC)Cc1ccc(N)cc1 3.2%
COc1ccccc1OCc1nc(C#N)c(N2CCC(C(N)=O)CC2)o1 6.04%
COc1nc(Nc2ccc(-c3nc4ccccc4o3)cc2)nc(N2CCOCC2)n1 9.06%
O=C(C1CCN(S(=O)(=O)c2cccc3cccnc23)CC1)N1CCc2ccccc21 2.25%
CCCCn1c(SCC(=O)N2CCCCC2)nc2cc(S(N)(=O)=O)ccc21 17.2%
C=CCNc1nc(NCCN2CCOCC2)nc(OC)n1 7.44%
COC(=O)c1c(NC(=O)CC2SCC(C(=O)OC)NC2=O)sc2c1CCCC2 (stereo unspecified) -6.67%
Cc1onc(-c2ccccc2)c1C(=O)Nc1nc(-c2ccc(F)c(F)c2)cs1 13.4%
CN(C)S(=O)(=O)N1CCN(CC(O)COc2ccc(C(=O)c3ccccc3)cc2)CC1 (stereo unspecified) 10.5%
CCOC(=O)N1CCN(Cc2nc3c(c(=O)n(C)c(=O)n3C)n2Cc2cccc3ccccc23)CC1 7.1%
Nc1c(S(=O)(=O)c2cccs2)c2nc3ccccc3nc2n1/N=C/c1cccc(O)c1 13.6%
O=C(NCc1ccco1)C1CCCN(S(=O)(=O)c2ccc(-n3cnnn3)cc2)C1 (stereo unspecified) 12%
CC(=O)OCP(C)(=O)COC(C)=O 5.43%
CCN(CC)CCOC(=O)c1ccc(N=CC2=C(O)CC(C)(C)CC2=O)cc1 4.23%
Cc1c(N2C(=O)C(C)SC23C(=O)Nc2ccccc23)c(=O)n(-c2ccccc2)n1C (stereo unspecified) 4.85%
COc1ccc(C)cc1NC(=O)C1CCCN1S(=O)(=O)c1ccc2c(c1)CCC(=O)N2 (stereo unspecified) 12%
CCN(CC)c1ccc(NC(=O)c2ccco2)c(C)c1 15.3%
CCc1ccc2[nH]c(=O)c(CN(CCN(C)C)C(=O)Nc3ccccc3OC)cc2c1 -7.1%
CCOC(=O)C1CCN(C(=O)CN(C)S(=O)(=O)c2cc(C)ccc2OC)CC1 -35.9%
CCC12CC3CC(C1)CC(C(=O)Nc1nn[nH]n1)(C3)C2 11.3%
CCN1C(=O)c2cccc3c(S(=O)(=O)Nc4c(C)n(C)n(-c5ccccc5)c4=O)ccc1c23 -6.68%
COC(=O)C1=C(C)NC(=O)CC1c1cccc(OC)c1OC (stereo unspecified) -0.77%
Cn1c(SCC(=O)Nc2ccc3c(c2)oc2ccccc23)nnc1-c1ccccc1 -0.68%
CCCC(=O)C1=C(c2ccccc2)C(C#N)(C#N)C(C#N)=C1N 12%
Cc1ccc(N(CC(=O)Nc2ccc(S(=O)(=O)N3CCOCC3)cc2)S(C)(=O)=O)cc1C 5.91%
CCOC(=O)CSc1nc2c(c(=O)[nH]c(=O)n2C)n1CCc1ccccc1 12%
CC(=O)NC12CC3CC(C1)CC(C(=O)OCC(=O)Nc1ncc(Cl)c(C)c1Cl)(C3)C2 3.56%
O=C1c2ccccc2S(=O)(=O)N1CC(O)COc1ccc(Cl)cc1 (stereo unspecified) 5.66%
CCCCCC(=O)Nc1ccc(N2CCN(S(C)(=O)=O)CC2)cc1 8.48%
CCn1cc(C(=O)NCc2ccco2)c(=O)c2cc(S(=O)(=O)N3CCC(C)CC3)ccc21 2.74%
COC(=O)CSc1nc2c(c(=O)n(C)c(=O)n2C)n1CCCc1ccccc1 4.4%
CCN1C(=O)c2cccc3c(S(=O)(=O)NCCCN4CCOCC4)ccc1c23 8.51%
Cc1cc(NC(=O)COc2cccc(C)c2C)no1 11.1%
Cn1c(SCC(N)=O)nnc1C1CCN(C(=O)NCc2ccccc2)CC1 11.9%
CCOC(=O)c1ccc(-c2n[nH]c(=O)c3ccccc23)cc1 -0.81%
Cc1ccc2c(c1)N(CC(=O)NCc1cccs1)C(=O)CO2 7.47%
O=C(OCN1C(=O)c2ccccc2C1=O)c1cccs1 8.67%
O=C(NCCCc1ccccc1)C1CCN(c2nnc(-n3cccc3)s2)CC1 1.14%
Cn1c(=O)c2cc(S(=O)(=O)N3CCN(c4cccc(C(F)(F)F)c4)CC3)ccc2n(C)c1=O 3.54%
CCn1c(COc2cccc(C)c2)nnc1SCC(=O)Nc1cccc(C(=O)O)c1 7.81%
O=C(CCS(=O)(=O)Cc1ccccc1)N1CCN(Cc2ccccc2)CC1 -7.91%
Cc1cc(Nc2cccc(Cl)c2)n2ncnc2n1 -9.28%
COc1ccc(C(=O)NC2(C(F)(F)F)N=C3SCCN3C2=O)cc1 (stereo unspecified) 96.1%
CCOC(=O)N1CCC(n2c(=S)[nH]c3cc(OC)c(OC)cc3c2=O)CC1 -14.3%
COc1cc2c(cc1OC)CN(C(=O)Cc1ccc(OC)c(S(=O)(=O)N3CCOCC3)c1)CC2 1.37%
CCOc1cc(C#N)c(NC(=O)c2ccco2)cc1OCC 7.92%
Cn1nc(-c2ccc(C(=O)Nc3cccnc3)cc2)c2ccccc2c1=O 13.4%
Cc1ccnc(NC(=O)Nc2cccc(F)c2)c1 -13.1%
O=c1c2cc(N3CCOCC3)ccc2[nH]c(=S)n1CCCN1CCCCC1 7.14%
COCCn1nnnc1C(c1ccc(OC)cc1OC)N1CCN(c2ccccc2)CC1 (stereo unspecified) 7.1%
COCCN(CCOC)C(=O)c1c[nH]c2ccc(S(=O)(=O)N(C)c3ccc(F)cc3)cc2c1=O -2.71%
C/C=C/c1ccc(OCCCCN2C(=O)NC(C)(C)C2=O)c(OC)c1 0.22%
CCOC(=O)c1cc2c(=O)n3cccc(C)c3nc2n(Cc2ccco2)c1=NC(=O)c1cccnc1 12.3%
CCC(C)NC(=O)CN(c1ccc(OC)cc1)S(=O)(=O)c1ccc(NC(C)=O)cc1 (stereo unspecified) -3.53%
CC1CCCCN1CCNC(=O)Cn1nc(-c2ccccc2)ccc1=O (stereo unspecified) -5.86%
CCOC(=O)N1CCC(NC(=O)CCC(=O)N2CC(C)Oc3ccccc32)CC1 (stereo unspecified) 4.49%
COCCn1cc(C(=O)N2CCCC(C)C2)c2c3ccccc3n(C)c2c1=O (stereo unspecified) 8.11%
CCn1c(SCC(=O)Nc2ccc(C(C)=O)cc2)nc2ccccc21 9.9%
CC(C)C(NC(=O)C1CCCCC1)C(=O)Nc1ccc2c(c1)OCCO2 (stereo unspecified) 5.06%
Cc1cc(C)nc(N2CCN(c3ncnc4c3cnn4Cc3ccc(Cl)cc3Cl)CC2)n1 0.3%
Cc1c(C(=O)N2CCOCC2)oc2ccc(S(=O)(=O)N3CCCCCC3)cc12 1.73%
C=CCn1c(C)nc2c(c1=O)c1nc3ccccc3nc1n2-c1ccc(C)cc1 20.7%
Cc1ccc(C2CC(c3ccccc3C)n3nc(N)nc3N2)cc1 (stereo unspecified) 1.78%
O=C(c1ccccc1)c1coc2ccc(O)c(CN3CCOCC3)c12 4.43%
CCn1c(SCCC#N)nnc1-c1ccncc1 5.61%
COC(=O)C1C(=O)C2=C(CC1C)NC(C)=C(C(=O)OC(C)C)C2c1ccc(OC)c(O)c1 (stereo unspecified) 8.85%
CCOn1c(=O)c(-c2cc3ccccc3o2)[n+]([O-])c2ccccc21 7.2%
N#C/C(=C\c1ccc[nH]1)S(=O)(=O)c1ccccc1 1.07%
Cc1cccc(-c2noc(C3CCCCC3)n2)c1 15.8%
CCOc1ccc(C(=O)NCCCN(CC)CC)cc1 16.6%
CCC1CCCCN1C(=O)Cn1c(=O)oc2ccccc21 (stereo unspecified) -4.33%
Cc1ccc(NC(=O)N(Cc2cc3cc(C)cc(C)c3[nH]c2=O)CC2COCCO2)cc1 (stereo unspecified) 1.86%
CC(C)CN1C(=O)NC(NC(=O)c2cccs2)(C(F)(F)F)C1=O (stereo unspecified) -4.34%
CCOc1ccccc1N(C(=O)Cn1nnnc1-c1ccc(C)o1)C(CC)C(=O)NC(C)(C)C (stereo unspecified) 7.35%
O=C(NCc1ccccc1)N(Cc1nc2ccccc2c(=O)[nH]1)C1CCCC1 12.2%
Fc1ccccc1N1CCN(c2nc3ccccc3n3nnnc23)CC1 0.81%
CN(C(=O)COC(=O)c1nc(-c2ccccc2)n(-c2ccccc2)n1)C1CCS(=O)(=O)C1 (stereo unspecified) 23.8%
C=CCc1cccc(CNc2nc3ccccc3n2CC)c1O 8.31%
O=C(O)CCc1ccc(-c2ccccc2)n1NC(=O)c1ccco1 13.5%
CC1CN(C(=O)c2cc3c(=O)n4ccccc4nc3s2)CC(C)O1 (stereo unspecified) 14.8%
CC(C)CC(=O)NC1(C(F)(F)F)C(=O)Nc2c1c(=O)n(C)c(=O)n2C (stereo unspecified) 1.85%
COc1ccc(C)cc1NC(=O)CN1CCN(c2ccccc2F)CC1 9.06%
Cc1nn2c3c(cnc2c1-c1ccccc1)C(=O)CC(c1ccco1)C3 (stereo unspecified) 3.63%
COc1nc(C)nc2c1sc(=S)n2C -1.82%
Cn1c(=O)c2c(nc(N3CCOCC3)n2Cc2c(F)cccc2Cl)n(C)c1=O 4.34%
COC(=O)COC(=O)c1ccc(-n2nnnc2SC)cc1 10.7%
O=C(CCn1c(=O)oc2ccccc21)N1CCN(C(c2ccccc2)c2ccccc2)CC1 5.67%
O=C(Oc1ccc(OC(=O)c2ccncc2)cc1)c1ccncc1 8.57%
